Results as given in PubChem BioAssay AID1159580 (chemical genetic matrix, 2015).
Values joined by “and” are separate entries in the source; they are usually repeats but may differ in a detail not shown here. Equal values may be shown once. Among all 5,500 compounds or so, about 2,000 (36%) were called active. Inconclusive results (about 18%) are left out. Rule as the data show it: active = normalized growth mostly below about 0.91 (no sharp cut-off); inconclusive = no clear call, values can overlap the other calls; inactive = mostly above about 0.92. Some of the results follow.

Assay: chemical genetic growth profiling, strain panel (AID 1159580);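 also: tested at 20 µM; growth read once vehicle control cultures reached saturation at 30 °C; 1 = growth at the plate median or of vehicle wells; lower values mean less growth of the strain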
Settings: S. cerevisiae deletion strains, growth OD

Measured: normalized growth

O=C(CCCN1CC=C(n2c(=O)[nH]c3ccccc32)CC1)c1ccc(F)cc1
inactive: locus YAL013W, strain DEP1, stronger effect = lower value 0.99 | locus YAL021C, strain ccr4, stronger effect = lower value 0.958 | locus YAL026C, strain drs2, stronger effect = lower value 0.992 | locus YAL030W, strain snc1, stronger effect = lower value 0.988 | locus YBL061C, strain skt5, stronger effect = lower value 0.989 | locus YBR009C, strain hhf1, stronger effect = lower value 0.979 | locus YBR021W, strain FUR4, stronger effect = lower value 0.953 | locus YBR023C, strain chs3, stronger effect = lower value 0.983 | locus YBR171W, strain sec66, stronger effect = lower value 0.963 | locus YBR229C, strain ROT2, stronger effect = lower value 0.949 | locus YBR231C, strain swc5, stronger effect = lower value 0.953 | locus YBR279W, strain paf1, stronger effect = lower value 0.972 | locus YCL011C, strain gbp2, stronger effect = lower value 0.975 | locus YCL016C, strain dcc1, stronger effect = lower value 1 | locus YCL029C, strain bik1, stronger effect = lower value 0.973 | locus YCL069W, strain vba3, stronger effect = lower value 0.992 | locus YCR088W, strain abp1, stronger effect = lower value 1 | locus YDL005C, strain med2, stronger effect = lower value 0.973 | locus YDL035C, strain GPR1, stronger effect = lower value 0.972 | locus YDL040C, strain nat1, stronger effect = lower value 0.992 | locus YDL074C, strain BRE1, stronger effect = lower value 0.984 | locus YDL101C, strain DUN1, stronger effect = lower value 0.976 | locus YDL134C, strain PPH21, stronger effect = lower value 0.983 | locus YDL185W, strain tfp1, stronger effect = lower value 0.991 | locus YDL192W, strain arf1, stronger effect = lower value 0.983 | locus YDR001C, strain nth1, stronger effect = lower value 0.974 | locus YDR069C, strain doa4, stronger effect = lower value 0.952 | locus YDR101C, strain arx1, stronger effect = lower value 0.983 | locus YDR137W, strain rgp1, stronger effect = lower value 0.993 | locus YDR150W, strain NUM1, stronger effect = lower value 0.968 | locus YDR159W, strain sac3, stronger effect = lower value 0.989 | locus YDR162C, strain NBP2, stronger effect = lower value 0.978 | locus YDR195W, strain ref2 0.936 | locus YDR297W, strain sur2, stronger effect = lower value 0.984 | locus YDR318W, strain mcm21, stronger effect = lower value 0.991 | locus YDR334W, strain swr1, stronger effect = lower value 0.976 | locus YDR335W, strain msn5, stronger effect = lower value 0.979 | locus YDR388W, stronger effect = lower value 0.986 | locus YDR392W, strain spt3, stronger effect = lower value 0.994 | locus YDR502C, strain sam2, stronger effect = lower value 0.968 | locus YEL003W, strain gim4, stronger effect = lower value 0.99 | locus YEL037C, strain rad23, stronger effect = lower value 1 | locus YEL061C, strain CIN8 (second series), stronger effect = lower value 0.981 | locus YEL061C, strain CIN8, stronger effect = lower value 0.985 | locus YER015W, strain faa2, stronger effect = lower value 0.969 | locus YER016W, strain bim1, stronger effect = lower value 1.01 | locus YER110C, stronger effect = lower value 0.957 | locus YER111C, strain swi4, stronger effect = lower value 0.975 | locus YER155C, strain BEM2 (second series), stronger effect = lower value 0.929 | locus YER155C, strain BEM2, stronger effect = lower value 0.996 | locus YER167W, strain BCK2, stronger effect = lower value 0.982 | locus YFR010W, strain ubp6, stronger effect = lower value 0.993 | locus YGL078C, strain dbp3, stronger effect = lower value 0.976 | locus YGL086W, strain mad1, stronger effect = lower value 0.976 | locus YGL167C, strain pmr1, stronger effect = lower value 0.979 | locus YGL173C, strain kem1, stronger effect = lower value 1 | locus YGL227W, strain vid30, stronger effect = lower value 0.953 | locus YGL240W, strain doc1, stronger effect = lower value 0.953 | locus YGL248W, strain PDE1, stronger effect = lower value 0.982 | locus YGL253W, strain hxk2, stronger effect = lower value 0.981 | locus YGR078C, strain PAC10, stronger effect = lower value 0.985 | locus YGR135W, strain pre9, stronger effect = lower value 0.968 | locus YGR229C, strain SMI1, stronger effect = lower value 0.992 | locus YGR252W, strain gcn5, stronger effect = lower value 0.906 | locus YHR013C, strain ard1, stronger effect = lower value 1.01 | locus YHR027C, strain rpn1, stronger effect = lower value 0.977 | locus YHR030C, strain SLT2, stronger effect = lower value 0.991 and 0.98 | locus YHR079C, strain IRE1 (second series), stronger effect = lower value 0.989 | locus YHR079C, strain IRE1, stronger effect = lower value 0.971 | locus YHR094C, strain hxt1, stronger effect = lower value 0.994 | locus YHR129C, strain ARP1, stronger effect = lower value 0.994 | locus YHR142W, strain chs7, stronger effect = lower value 0.983 | locus YHR200W, strain rpn10, stronger effect = lower value 0.99 | locus YIL066C, strain RNR3, stronger effect = lower value 0.971 | locus YIL073C, strain SPO22, stronger effect = lower value 1.02 | locus YIL125W, strain kgd1, stronger effect = lower value 0.99 | locus YIR030C, strain dcg1, stronger effect = lower value 0.972 | locus YJL092W, strain hpr5, stronger effect = lower value 0.984 | locus YJL095W, strain BCK1 (second series), stronger effect = lower value 0.996 | locus YJL095W, strain BCK1, stronger effect = lower value 1.03 and 0.998 | locus YJL115W, strain asf1, stronger effect = lower value 0.975 | locus YJL129C, strain trk1, stronger effect = lower value 0.939 | locus YJL134W, strain LCB3, stronger effect = lower value 0.979 | locus YJL154C, strain vps35, stronger effect = lower value 0.994 | locus YJL164C, strain tpk1, stronger effect = lower value 0.994 | locus YJL166W, strain qcr8, stronger effect = lower value 0.971 | locus YJL168C, strain set2, stronger effect = lower value 0.999 | locus YJL187C, strain SWE1 (second series), stronger effect = lower value 0.978 | locus YJL187C, strain SWE1, stronger effect = lower value 0.988 | locus YJR043C, strain POL32, stronger effect = lower value 0.995 | locus YJR066W, strain TOR1, stronger effect = lower value 0.93
